ROMK mod = ROMK potassium channel modulators, primary screen, cell-based, thallium flux, MLSMR library | Tet-inducible ROMK, thallium flux fluorescence; actives lie on both sides | B-score at 10 µM | actives 2% (n = 130,000) | AID 1918, 2009;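 active = signal ratio slope over the read window, or its plate-corrected B-score, at least 3 SD from the plate mean, either direction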;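 also: B-score of the F/F0 ratio slope over 7 to 12 s after thallium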
Insulin prom inh = inhibitors of insulin promoter-driven GFP, primary screen, imaging, TRM-6 cells (human fetal islet line), eGFP reporter, cell count; reporter expression induced with tamoxifen; AID 1273, 2008; inhibition, % at 2 µM; actives 0.9% (n = 130,000);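 active = inhibition above the mean plus 3 SD, with well images judged a real hit on visual review, cut at about 60% in these data, passing the limit was not always enough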
WT yeast gro inh = growth inhibition of WT strain, primary screen, mitochondrial fusion inhibitor project, WT and mutant strains, chemical genetic; actives 2.1% (n = 190,000); inhibition, % at 10 µM; mitochondrial fusion phenotypic screen; in the data active = inhibition above about 58%; tested in S. cerevisiae
KCC2 mod = KCC2 cotransporter modulators, thallium flux, primary screen, cell-based, HEK293 KCC2, FluoZin-2 fluorescence, MLSMR; KCC2 cells, thallium flux FluoZin-2 fluorescence; AID 1456, 2008; actives 2.2% (n = 190,000); B-score of Tl+ flux slope (higher = more flux/activation; lower = inhibition) at 10 µM;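 active = thallium flux slope and its plate-corrected score both differing from the plate sample mean at a set confidence after two filtering rounds, in either direction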;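 also: slope of fluorescence scaled to starting intensity during 10 to 20 s after thallium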
Target sequence (Q9H2X9 whole entry, looked up): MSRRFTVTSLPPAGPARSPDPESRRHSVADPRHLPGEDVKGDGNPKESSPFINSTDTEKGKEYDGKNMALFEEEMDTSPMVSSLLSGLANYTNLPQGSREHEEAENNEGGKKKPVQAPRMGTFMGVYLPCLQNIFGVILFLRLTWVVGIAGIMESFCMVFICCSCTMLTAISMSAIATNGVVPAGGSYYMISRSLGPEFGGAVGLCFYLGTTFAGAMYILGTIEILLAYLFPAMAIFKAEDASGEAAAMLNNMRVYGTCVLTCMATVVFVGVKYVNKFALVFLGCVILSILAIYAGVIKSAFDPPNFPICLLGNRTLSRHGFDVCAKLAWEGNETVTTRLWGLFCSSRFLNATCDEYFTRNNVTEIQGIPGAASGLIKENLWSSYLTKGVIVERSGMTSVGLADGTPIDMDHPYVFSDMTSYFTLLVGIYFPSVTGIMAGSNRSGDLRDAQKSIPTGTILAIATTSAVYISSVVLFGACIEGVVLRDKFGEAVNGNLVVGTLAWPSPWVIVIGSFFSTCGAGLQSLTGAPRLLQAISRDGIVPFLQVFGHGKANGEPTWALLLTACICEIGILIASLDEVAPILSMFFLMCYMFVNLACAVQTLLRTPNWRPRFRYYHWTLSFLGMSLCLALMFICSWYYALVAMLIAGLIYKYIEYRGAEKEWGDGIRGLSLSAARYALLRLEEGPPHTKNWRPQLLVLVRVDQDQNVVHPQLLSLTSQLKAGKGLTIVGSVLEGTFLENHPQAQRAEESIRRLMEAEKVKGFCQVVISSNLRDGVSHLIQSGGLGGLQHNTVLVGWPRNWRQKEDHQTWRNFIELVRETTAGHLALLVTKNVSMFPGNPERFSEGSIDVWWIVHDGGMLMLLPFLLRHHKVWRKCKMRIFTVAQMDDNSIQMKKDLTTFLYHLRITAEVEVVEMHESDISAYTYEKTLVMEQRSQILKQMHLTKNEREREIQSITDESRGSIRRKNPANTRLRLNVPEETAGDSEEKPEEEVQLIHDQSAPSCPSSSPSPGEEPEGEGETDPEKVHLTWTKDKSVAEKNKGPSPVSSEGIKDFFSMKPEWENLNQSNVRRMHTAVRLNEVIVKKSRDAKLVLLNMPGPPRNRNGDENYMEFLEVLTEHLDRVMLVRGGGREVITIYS
L major viab = Leishmania major promastigote growth inhibition, primary screen; Leishmania major promastigotes, resazurin fluorescence viability; inhibition, % at 10 µM; actives 9% (n = 200,000); in the data active = inhibition above about 50%;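 also: promastigotes grown with compound for 44 hours at 28 °C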
Ins promoter up = insulin promoter activators in MIN6 cells, imaging, high-content screening, mouse beta cells | MIN6 insulin promoter-GFP reporter; stronger effect = higher value | actives 0.3% (n = 190,000) | z-score at 5 µM;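 active = z-score above 3 at 5 µM with at least 500 cells counted in the well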
Each line names hits and unclear results; the compound was inactive in the other large screens. The list is not random: actives were taken first. Their share in the collection is about 12%.

COCc1nnc(NC(=O)CCSc2ccccc2)s1	none
Cc1ccccc1OCc1nc(-c2ccc(NC(=O)c3ccco3)cc2)no1	none (no result: KCC2 mod)
COc1cccc(-n2nnc3c(=O)n(C/C=C/c4ccccc4)cnc32)c1	none (no result: ROMK mod, Insulin prom inh)
O=C1CC(C(=O)N(CC2CCCO2)C(C(=O)NC2CCCCC2)c2ccncc2)CS1 (stereo not drawn)	none (no result: ROMK mod, Ins promoter up)
Cc1cc(Br)c(NC(=O)COC(=O)CSc2nnc(-c3ccc(Cl)cc3)o2)c(Br)c1	L major viab 52
Cc1cc(C(=O)OCC(=O)NC2CCS(=O)(=O)C2)c2ccccc2n1 (stereo not drawn)	none (no result: Insulin prom inh)
Cn1c(SCC(=O)NCCc2ccccc2)nc2c([nH]c3ccccc32)c1=O	L major viab 93.4
Cc1nc(C)n(CC(O)COc2ccc(C(=O)c3ccccc3)cc2)n1 (stereo not drawn)	none (no result: ROMK mod)
Cc1ccc(Cl)cc1NC(=S)N(CCCN1CCOCC1)Cc1ccccn1	none
COc1ccccc1C1CC(c2ccc(Br)cc2)=NN1C(=O)c1cccnc1 (stereo not drawn)	L major viab 51 (no result: ROMK mod)
CCCCOc1ccc(CN2CCCCC2)cc1	L major viab 93 (no result: ROMK mod)
O=C1Cc2ccccc2Sc2ccc(O)cc21	none (no result: Insulin prom inh)
CC(C)CC1NC(=O)N(Cc2cc(=O)n3ccsc3n2)C1=O (stereo not drawn)	none (no result: Insulin prom inh)
CC1CN(CC(O)COc2ccccc2C(C)(C)C)CC(C)O1 (stereo not drawn)	L major viab 92
CCCCCNC(=O)C(C#N)c1nc2ccccc2nc1N1CCCC1 (stereo not drawn)	none (no result: ROMK mod)
Cc1cc2ncn(/N=C/c3ccc([N+](=O)[O-])s3)c2cc1C	L major viab 100 (no result: ROMK mod, Insulin prom inh)
CC(=O)c1ccc(NC(=S)N2CCN(CCN3C(=O)c4cccc5cccc(c45)C3=O)CC2)cc1	none
O=C(N=C1SCC(=O)N1c1ccccc1Cl)c1ccccc1	WT yeast gro inh 77.5 (no result: Insulin prom inh, Ins promoter up)
NC(=S)N/N=C1\CCSc2ccc(Cl)cc21	none (no result: Insulin prom inh, WT yeast gro inh, L major viab)
CN(Cc1ccccc1)C(=O)COC(=O)C1=NNC(=O)CC1	L major viab 52 (no result: ROMK mod)
O=C(CN1CCN(c2ccc(O)cc2)CC1)Nc1ccc2c(c1)OCCO2	none
CCOC(=O)C1CCCN(C(=O)c2cc(-c3ccc(F)cc3)nc3ccccc23)C1 (stereo not drawn)	none
O=C(Nc1cccc(Cl)c1)N1CCCC1	L major viab 99.7
CCOC(=O)C1CCN(C(=O)COc2ccc(S(=O)(=O)NC(C)(C)C)cc2)CC1	none (no result: ROMK mod, KCC2 mod)
CCN1CCCC1CNC(=O)c1cc2c(-c3ccc(Cl)cc3)nn(C)c2s1 (stereo not drawn)	L major viab 99.6 (no result: ROMK mod, Insulin prom inh, KCC2 mod)
COc1cc(NC(=O)c2ccco2)c(OC)cc1NC(=O)Nc1ccc(Cl)cc1	none (no result: ROMK mod, Insulin prom inh)
CC1(C)C2CC=C(/C=N/NC(=S)NCCc3ccccc3)C1C2 (stereo not drawn)	WT yeast gro inh 66, L major viab 87
N/C(Cc1cccc2ccccc12)=N\OC(=O)Cc1cccs1	none
Cn1c(=O)[nH]c(=O)c2c1nc(Br)n2C/C=N/Nc1ccccc1	L major viab 65
O=C(Nc1ccc(N2CCN(c3ccc(C(F)(F)F)cn3)CC2)nc1)c1cccs1	none (no result: ROMK mod, Insulin prom inh, WT yeast gro inh, KCC2 mod, L major viab)
O=C(c1ccc(Cl)c([N+](=O)[O-])c1)N(Cc1ccc(Cl)cc1)C1CCS(=O)(=O)C1 (stereo not drawn)	none
COC(=O)C1=C(O)/C(=C\c2sccc2C)N=C1C	L major viab 54.2 (no result: ROMK mod)
CC(C)(CN1CCCCC1)NS(=O)(=O)c1ccc(Cl)cc1	L major viab 90 (no result: KCC2 mod)
CC1c2ccccc2SC(CCCN(C)C)c2ccccc21 (stereo not drawn)	L major viab 100
CC(C)(C)/C(O)=C/c1nc2ccccc2oc1=O	none
CCCCOC(=O)CSc1nnc(-c2ccc(Cl)cc2Cl)o1	WT yeast gro inh 60 (no result: KCC2 mod)
COc1ccc(N2CCN(C(c3ccccc3)c3nnnn3Cc3ccc(F)cc3)CC2)cc1 (stereo not drawn)	L major viab 66 (no result: Insulin prom inh)
CC(C)(C)c1ccc2c(c1)C(=O)c1ccccc1C2=O	none (no result: ROMK mod, Insulin prom inh)
Cc1ccc(NCCC(=O)c2cccc([N+](=O)[O-])c2)cc1	L major viab 100, Ins promoter up inconclusive (no result: ROMK mod, KCC2 mod)
Cc1nc2c(ncn2-c2ccccc2)c(=O)n1NC(=O)CN1CCCCC1	none (no result: ROMK mod, Insulin prom inh, WT yeast gro inh, L major viab)
COc1ccc(CNC(=O)CN(C(=O)CCC(=O)Nc2ccccn2)c2cccc(C)c2)cc1	L major viab 50.2
Cc1cc(C)n(C(=O)c2ccc([N+](=O)[O-])cc2[N+](=O)[O-])n1	L major viab 99 (no result: ROMK mod)
CC(=O)Nc1cccc(NC(=O)C2CCCN2C(=O)Nc2ccc(C)cc2)c1 (stereo not drawn)	none (no result: ROMK mod)

Source: PubChem (several laboratories)
